tim23-1 inh: growth inhibitors of tim23-1 mutant yeast, primary screen, luminescence, uHTS; S. cerevisiae tim23-1 growth, BacTiter-Glo luminescence, 24 h; 1.3% of 330,000 active; AID 463212, 2010; inhibition, % at 20 µM;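 active = growth inhibition of the mutant yeast at or above 50%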;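 also: temperature-sensitive mutant grown at 25 °C; plate controls were DMSO-treated mutant yeast for no effect and medium wells lacking yeast for full effect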
NLRP3 yeast inh: NALP3 inflammasome inhibitors in reconstituted yeast, primary screen, luminescence, uHTS. 0.39% of 330,000 active. Yeast reconstituted NLRP3/ASC/caspase-1, beta-gal luminescence, 24 h. inhibition, % at 10 µM;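 active = inhibition of 50% or more; inactive = inhibition below 50%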;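 also: plate controls were induced DMSO wells for no effect and uninduced yeast grown without galactose for full effect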
TIM10 inh: growth inhibitors of isogenic TIM10 control yeast, primary screen, counter-screen for tim10-1 yeast inhibitor project, luminescence, uHTS | S. cerevisiae TIM10 strain growth, BacTiter-Glo luminescence, 24 h | inhibition, % at 10 µM | 1.4% of 330,000 active | AID 463195, 2010;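 active = inhibition of 40% or more at the single tested concentration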;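 also: wild-type TIM10 isogenic control strain grown at permissive 25 °C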
NALP1 inh: NALP1 inflammasome inhibitors in reconstituted yeast, colorimetric, S. cerevisiae, triplicate retest. S. cerevisiae NALP1/ASC/caspase-1 growth, X-gal OD620, 72 h. inhibition, % at 10 µM. 0.61% of 280,000 active; in the data active = inhibition mostly above about 24%, no sharp cut-off; inactive = mostly below about 32%
tim10-1 inh: growth inhibitors of tim10-1 mutant yeast, primary screen, luminescence, uHTS; S. cerevisiae tim10-1 ts strain growth, BacTiter-Glo, 24 h; inhibition, % at 20 µM; 2.2% of 330,000 active; AID 463190, 2010;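 active = inhibition of at least 40%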;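 also: mutant grown at 25 °C; 0% = DMSO wells with yeast and 100% = wells holding no yeast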
tim10-1 confirm: growth inhibitors of tim10-1 mutant yeast, confirmation, single concentration, luminescence, S. cerevisiae | shares compounds with tim10-1 inh | S. cerevisiae tim10-1 ts strain growth, BacTiter-Glo, 24 h | inhibition, % at 20 µM | 56% of 7,400 active;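 active = inhibition of yeast growth at or above a set limit in either of two repeat tests at 20 µM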;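 also: tim10-1 mutant grown at permissive 25 °C to find synthetic lethal compounds; 0% = DMSO yeast wells and 100% = medium wells without yeast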
TIM10 conf: growth inhibitors of wild-type TIM10 yeast, confirmation, counter-screen for tim10-1 synthetic lethality project, single concentration, luminescence, S. cerevisiae | shares compounds with TIM10 inh | S. cerevisiae tim10 strain growth, BacTiter-Glo luminescence, 24 h | inhibition, % at 10 µM | 63% of 4,600 active | AID 463215, 2010;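 active = inhibition of yeast growth at or above a set limit in either of two replicates at 10 µM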;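 also: this counterscreen used the strain with wild-type TIM10; 0% = yeast with DMSO and 100% = medium wells lacking yeast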
An asterisk follows results filed as active; x = no result shown. An excerpt weighted towards active compounds, which were near 4.1% of everything screened.

SMILES | tim23-1 inh | NLRP3 yeast inh | TIM10 inh | NALP1 inh | tim10-1 inh | tim10-1 confirm | TIM10 conf
COC(=O)CCCn1c(C)cc(C(=O)CCl)c1C | 36.2 | -77.4 | 41.6* | -35.9 | 45.4* | 36.5* | 35.5*
COCCn1c(-c2ccc(Br)cc2)csc1=Nc1cccnc1 | 28.7 | 21.3 | -1.2 | 14.7 | 41.5* | 16.7 | x
Cc1onc(-c2ccccc2)c1C(=O)NC(=S)Nc1sc2c(c1C#N)CCC(C)C2 (stereo unspecified) | 36.5 | 9.1 | 36.1 | 21.7 | 38.5 | x | x
CCCCCCC(=O)OCC(=O)c1ccc2c(c1)NC(=O)CO2 | 30.3 | -1.0 | 2.8 | -30.8 | 40.3* | 28.5 | x
CC1CCC(NC(=O)Nc2cccs2)CC1 (stereo unspecified) | 36.8 | 5.2 | 59.6* | 11.7 | 54.1* | 73.2* | 46.4*
CC(C)c1ccc(N2C(=O)CC(Sc3ncn[nH]3)C2=O)cc1 (stereo unspecified) | 0.2 | 14.6 | 69.3* | 101.3* | 45.6* | 51.9* | 62.5*
CCOC(=O)c1cc(CC)sc1NC(=O)c1cc(OCC)c(OCC)c(OCC)c1 | -4.9 | 3.6 | 12.1 | 14.9 | 17.7 | x | x
CC(C)COC(=O)c1ccc2c(c1O)C(=O)c1ccccc1C2=O | 49.3 | 48.2 | 46.6* | 6.6 | 58.2* | 42.5* | 39.9*
N/C(=N\OC(=O)CCCOc1ccc(Cl)cc1Cl)c1ccncc1 | 5.7 | 11.2 | 42.7* | 4.3 | 53.8* | 30.4* | 3.6
CC(C)(C)NC(=O)/C(=C\C=C\c1ccccc1)NC(=O)c1ccc([N+](=O)[O-])cc1 | 35.8 | 21.8 | 18.7 | 11.0 | 26.6 | x | x
CC1CC(C)CN(C(=O)CNC(=O)c2ccc3ccccc3c2)C1 (stereo unspecified) | 33.7 | 17.4 | 8.4 | 23.0 | 25.1 | x | x
O=C(/C=C/c1cccc(OCc2ccccc2)c1)c1cccnc1 | 37.4 | 7.1 | 64.9* | 25.8 | 57.2* | 50.3* | 51.6*
CCN1CCN(C2=C(NS(=O)(=O)c3ccccc3)C(=O)c3ccccc3C2=O)CC1 | 9.4 | 26.3 | 15.0 | -0.6 | 3.8 | x | x
Clc1cccc(CN2CCc3c([nH]c4ccccc34)C2)c1Cl | 46.1 | -8.0 | 59.9* | 20.5 | 71.7* | 66.0* | 65.8*
COc1ccc(C=C2c3ccccc3C(=O)c3ccccc32)c(OC)c1 | 14.8 | 9.5 | 26.8 | -2.2 | 16.9 | x | x
CCN(CC(=O)Nc1ccc2c(c1)OCCO2)c1nc(-c2cccnc2)nc2ccccc12 | 22.4 | 16.0 | 16.6 | -4.7 | 15.8 | x | x
COc1cc(NC(=O)c2ccc([N+](=O)[O-])o2)ccc1NC(=O)c1ccco1 | 46.3 | 22.2 | 47.2* | 6.4 | 45.6* | 44.9* | 59.9*
CN1CCN(c2ccc(S(=O)(=O)N3CCCCC3)cc2NC(=O)Cc2ccc(Cl)cc2)CC1 | 3.5 | -4.2 | -1.6 | 24.9 | 3.0 | x | x
Nn1c(SCc2ccc(Br)cc2)nnc1-c1ccncc1 | 15.5 | 16.1 | 7.1 | 7.5 | -16.2 | x | x
O=C(Nc1cccc(Cl)c1N1CCCC1)c1ccc([N+](=O)[O-])o1 | 22.5 | 12.3 | 40.1* | 6.1 | 46.9* | 41.0* | 27.0
NCC(O)CN1CCN(Cc2ccccc2)CC1 (stereo unspecified) | -20.8 | 9.8 | -28.1 | 23.6 | -11.5 | x | x
Cc1ccc(/C(N)=N/OC(=O)c2ccc3c(c2)OCO3)cc1 | 26.4 | 27.1 | 63.1* | 46.8 | 55.8* | 51.5* | -12.4
O=C(Nc1ccncc1)c1cc(-c2ccccn2)nc2ccccc12 | -16.1 | 8.2 | -7.3 | -3.5 | 18.6 | x | x
CN1CCc2c(C#N)c(N3CCCCC3)nc(NCc3ccccc3)c2C1 | 25.0 | 1.7 | 43.0* | 6.7 | 48.3* | 31.9* | 16.8
Cc1ccccc1N=Nc1ccc(O)c2ncccc12 | x | x | x | 20.7 | x | x | x
Nc1nc(-c2ccc(Br)s2)c(Br)s1 | 47.2 | 7.7 | 51.5* | 16.8 | 53.9* | 35.8* | -10.3

Bioassay records as filed in PubChem BioAssay.
